A short description of experiment [1]: reducers of endogenous Her2 protein level, primary screen, SKBR3 breast tumor cells, AlphaScreen, ATP viability (AID 461).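 On Her2 level: lower value means less Her2 protein in the cells.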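 On viability: percent of carrier control wells set as 100% viability.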 The settings on record: 18-24 h, measured here: SKBR3 viability, ATP luminescence, at 10 µM.
In experiment [2] the target is Receptor tyrosine-protein kinase erbB-2 (Homo sapiens) (UniProt P04626). The description is as above. Particulars: 18-24 h, at 10 µM, stronger effect = lower value.
A short description of experiment [3]: SK-BR-3 cell growth inhibitors, pilot screen, 24 h, human (AID 572;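 active means viability at or below 10% of carrier control in both of two separate runs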;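 further: compound exposure lasted between 18 and 24 h rather than exactly 24 h; 100% = carrier-treated control wells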). Particulars: SK-BR-3 viability, CellTiter-Glo luminescence, at 10 µM, stronger effect = lower value.
A short description of experiment [4]: HUVEC growth inhibition – cell-based, human, primary screen (AID 575;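 active means viability at or below 30% in both replicate assays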;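 further: 100% = median of untreated cell wells with 0.1% DMSO on each plate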). Particulars: HUVEC proliferation, CellTiter-Glo luminescence, 72 h; at 10 µM; stronger effect = lower value.
A short description of experiment [5]: growth inhibitors of H69AR lung tumor, primary screen, human, duplicate replicates (AID 580;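 active means viability at or under a set limit in both replicates, limit being median viability minus 3 SD, cut at about 48% in these data, passing the limit was not always enough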;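 further: 100% = mean luminescence of untreated wells and 0% = no signal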). The settings on record: H69AR lung tumor cells viability, ATP luminescence, 72 h; at 10 µM; stronger effect = lower value.
Experiment [6] can be described thus: reversal of MRP1-mediated doxorubicin resistance, pilot screen, H69AR cells, doxorubicin co-treatment (AID 601;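 active means viability loss from added drug above about 55%, and viability with drug at most 40%, in both replicates, limit read from the data, passing the limit was not always enough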). Particulars: CellTiter-Glo, 72 h, at 10 µM; for differential viability (reversal): stronger effect = higher value.
Experiment [7] can be described thus: 384-well plate pilot, post-Golgi transport modulator project, inhibition of yeast transport mutant growth (AID 636; in the data active means inhibition above about 31%). The settings on record: absorbance 615 nm, about 18 h, stronger effect = higher value.
Experiment [8] in a line: growth suppression of yeast trafficking mutant, preliminary HTS, modulators of trafficking downstream of Golgi apparatus project, 1536-format plate, OD 615 nm (AID 637; in the data active means inhibition above about 30%). Particulars: yeast transport mutant growth, absorbance 615 nm, 18 h; stronger effect = higher value.
Experiment [9] is described as follows: OD615 S. cerevisiae growth inhibition, permissive medium, pilot counter-assay, permissive growth control for S. cerevisiae lifespan shortening project (AID 705;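 active means growth inhibition above 25% in both replicates, a cutoff set 3 SD above the mean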). Particulars: OD615, 24 h, at 10 µM, stronger effect = higher value.
The nature of experiment [10]: Restrictive medium S. cerevisiae growth inhibition, OD615, pilot screen of yeast lifespan reduction project, restrictive growth control (AID 706;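 active means growth inhibition above a set limit, 3 SD over mean compound inhibition, in both replicates, cut at about 43% in these data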;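 further: modified DeaD lifespan yeast strain shifted to restrictive glucose medium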). Particulars: OD615, 48 h, at 10 µM, stronger effect = higher value.
Experiment [11] in a line: viability gain of MRP-1-high H69AR cells under doxorubicin, pilot screen, MRP-1 activator project, CellTiter-Glo, duplicate (AID 807;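 active means viability increase at or above a cutoff of the median across tested compounds plus 3 SD, cut at about 8.5% in these data, passing the limit was not always enough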;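 further: compound pretreatment 18-22 h then 72 h combined with doxorubicin; 0% = doxorubicin alone and 100% = vehicle without doxorubicin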). The settings on record: H69AR viability with doxorubicin, CellTiter-Glo luminescence; at 10 µM; stronger effect = higher value.
A short description of experiment [12]: growth suppression of PTEN-deleted HCT116, pilot screen, cell-based, HCT116 clonal line, CellTiter-Glo (AID 824;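 active means viability at or below 27.92% in each of two runs, the all-compound median minus 4 SD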;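 further: 0% = 20 µM Hyamine control and 100% = vehicle cell control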). The settings on record: 60 h, at 10 µM, stronger effect = lower value.
Experiment [13] in a line: inhibitors of the yeast RAM network, pilot screen, dse1pr::URA3 reporter, 5-FOA selection (AID 869;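 active means inhibition over a set limit, the all-compound mean plus 3 SD, in both replicate runs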;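 further: 0% = DMSO wells with no growth and 100% = 10 µM 1-NA-PP1 with full growth; RAM network block rescues cells from 5-FOA so hits raise OD615 growth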). The settings on record: S. cerevisiae dse1pr::URA3 5-FOA growth, OD615, 2 d; at 10 µM; stronger effect = higher value; strain carries analog-sensitive mutant Cbk1 kinase.
Experiment [14] can be described thus: RAM signaling pathway blockade in yeast – S. cerevisiae, Pdr1DBD-CYC8 efflux-inhibited sensitized strain, primary screen (AID 1298;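 active means RAM network inhibition above 8.4% in each of two replicates, 3 SD over the compound average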;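 further: 0% = DMSO untreated cells without growth and 100% = 10 µM 1-NA-PP1 full growth; higher means more yeast growth rescued from 5-FOA killing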). The settings on record: S. cerevisiae cbk1-as DSE1-URA3 strain, 5-FOA growth OD615, 2 d; at 50 µM; stronger effect = higher value.
Experiment [15] in a line: growth suppression of beta-catenin knockout HCT116, pilot screen, human colon tumor cells (AID 823;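 active means cell viability at or below a set limit in both duplicate runs, the limit being the all-compound median minus 4 SD, cut at about 23% in these data, passing the limit was not always enough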;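 further: 0% = wells killed by 20 µM Hyamine and 100% = untreated DMSO cell wells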). Particulars: CellTiter-Glo, 60 h, at 10 µM, stronger effect = lower value.
[16] abbreviates: H69AR cells + 2 uM doxorubicin, measured here: viability with 2 uM doxorubicin, stronger effect = lower value.
The mark [17] stands for this setting: H69AR cells, compound alone cytotoxicity.

Structures are written as SMILES. Results filed as inconclusive are left out. The source made the active and inactive calls.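 How the source made its calls, unless noted: active means Her2 level under about 52% in both replicate screens, with viability over 70% of control (limit read from the data); inconclusive means Her2 under the limit in one screen only, or viability under 70%; inactive means Her2 level above the set limit.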

Sequence of Receptor tyrosine-protein kinase erbB-2 (Homo sapiens) (P04626 whole entry, looked up): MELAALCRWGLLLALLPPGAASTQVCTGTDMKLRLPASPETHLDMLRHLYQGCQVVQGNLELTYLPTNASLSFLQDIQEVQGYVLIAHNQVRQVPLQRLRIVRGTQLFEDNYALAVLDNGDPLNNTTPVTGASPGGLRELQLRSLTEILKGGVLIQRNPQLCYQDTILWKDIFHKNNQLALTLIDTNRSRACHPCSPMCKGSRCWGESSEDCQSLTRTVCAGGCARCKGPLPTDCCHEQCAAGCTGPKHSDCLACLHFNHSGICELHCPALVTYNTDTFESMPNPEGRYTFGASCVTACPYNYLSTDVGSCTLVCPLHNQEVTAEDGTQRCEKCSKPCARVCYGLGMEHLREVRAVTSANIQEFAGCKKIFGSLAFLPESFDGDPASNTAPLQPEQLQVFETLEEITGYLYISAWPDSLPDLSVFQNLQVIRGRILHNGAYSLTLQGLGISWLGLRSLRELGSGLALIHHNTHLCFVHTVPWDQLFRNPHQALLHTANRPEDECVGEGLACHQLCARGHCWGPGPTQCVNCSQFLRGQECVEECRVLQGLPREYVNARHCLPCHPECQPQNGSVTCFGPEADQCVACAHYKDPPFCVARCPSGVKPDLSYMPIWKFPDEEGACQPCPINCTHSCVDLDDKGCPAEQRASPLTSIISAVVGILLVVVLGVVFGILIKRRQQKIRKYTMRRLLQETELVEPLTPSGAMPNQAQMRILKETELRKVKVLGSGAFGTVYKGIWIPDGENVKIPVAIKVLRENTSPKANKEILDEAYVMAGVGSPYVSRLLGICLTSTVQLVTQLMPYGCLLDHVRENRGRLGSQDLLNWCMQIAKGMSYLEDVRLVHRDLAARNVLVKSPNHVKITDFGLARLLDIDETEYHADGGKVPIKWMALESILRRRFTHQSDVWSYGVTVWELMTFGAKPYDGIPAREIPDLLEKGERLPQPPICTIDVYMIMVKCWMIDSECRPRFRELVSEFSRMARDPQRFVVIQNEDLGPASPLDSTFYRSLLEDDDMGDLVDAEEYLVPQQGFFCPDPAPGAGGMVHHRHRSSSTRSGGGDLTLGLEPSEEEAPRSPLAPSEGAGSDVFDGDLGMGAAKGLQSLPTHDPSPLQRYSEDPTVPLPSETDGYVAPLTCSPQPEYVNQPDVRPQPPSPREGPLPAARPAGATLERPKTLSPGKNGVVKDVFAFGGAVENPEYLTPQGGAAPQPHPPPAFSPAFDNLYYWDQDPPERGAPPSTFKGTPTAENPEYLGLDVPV

Turning to `Cc1cc(N2CCOCC2)nc2ccc(NC(=O)C3CCC(C)CC3)cc12` (stereo not drawn), the viability was 73.5% in [1]; 73.5% (inactive) in [3]; 62.5% (inactive) in [4]; 76.3% (inactive) in [5]; 85.7% in experiment [6] (setting [16]); 76.3% in experiment [6] (setting [17]). Besides, the viability in [12] is 81% (inactive). Besides, the Her2 level in experiment [2] was 110% (inactive). The differential viability (reversal) in experiment [6] (H69AR cells + 2 uM doxorubicin) was -9.34% (inactive). The inhibition in experiment [7] was -0.27% (inactive); in experiment [8], -6.67% (inactive); in experiment [13], 1.95% (inactive). For the same compound, the growth inhibition in experiment [9] was -11.1% (inactive); in experiment [10], 0.545% (inactive). Also, the viability increase in [11] was -4.21% (inactive). Also, in [14], the RAM network inhibition was 4.29% (inactive).

On to `COc1cccc(N(C(C)=O)c2nc(C)cc(C)c2C#N)c1`, for which the viability in experiment [1] was 102%; in [3] it was 102% (inactive); in experiment [4], 96.1% (inactive); in experiment [5] it was 104% (inactive); in experiment [6] (setting [16]), 95.3%; in [6] (setting [17]), 104%. Also, in [15], the viability was 109% (inactive). The Her2 level in experiment [2] was 87% (inactive). The differential viability (reversal) in experiment [6] (H69AR cells + 2 uM doxorubicin) was 8.34% (inactive). For the same compound, the inhibition in experiment [7] is -7.26% (inactive); in experiment [8], -1.59% (inactive); in experiment [13] it was 1.36% (inactive). The growth inhibition is -15.4% (inactive) in [9] and 9.36% (inactive) in experiment [10]. Further, the viability increase in [11] was -0.35% (inactive). The RAM network inhibition in experiment [14] is 2.39% (inactive).

`CCN(CC)c1ccc2cc(-c3nc4ccccc4[nH]3)c(=O)oc2c1`: the viability in experiment [1] is 88%; in experiment [3], 88% (inactive); in experiment [4], 20.9% (active); in experiment [5], 3.43% (active); in [6] (setting [16]), 3.78%; in experiment [6] (setting [17]), 3.43%. Moreover, the Her2 level in [2] was 101% (inactive). The differential viability (reversal) in [6] (H69AR cells + 2 uM doxorubicin) was -0.345% (inactive). The figures for the inhibition in experiment [7], in experiment [8] and in experiment [13] were 0.13% (inactive), -6.39% (inactive) and -1.12% (inactive), respectively. The growth inhibition in experiment [9] is -3.73% (inactive); in experiment [10] it was -16.3% (inactive). Moreover, in experiment [11], the viability increase is -7.61% (inactive). Moreover, the RAM network inhibition in [14] was 0.92% (inactive).

On to `CN1C(=O)C(O)(CC(=O)c2ccccc2O)c2cc(Br)ccc21` (stereo not drawn), for which the viability is 103% in [1]; 103% (inactive) in experiment [3]; 45.5% (inactive) in [4]; 27% (active) in experiment [5]; 51.3% in experiment [6] (setting [16]); 27% in experiment [6] (setting [17]). Moreover, the Her2 level in experiment [2] is 85.5% (inactive). In addition, the differential viability (reversal) in experiment [6] (H69AR cells + 2 uM doxorubicin) was -24.3% (inactive). Moreover, the results for the inhibition in experiment [7], in [8] and in experiment [13] were -4.53% (inactive), 4% (inactive) and -0.67% (inactive), respectively. The growth inhibition in [9] was -2.37% (inactive); in experiment [10] it was 18% (inactive). Also, in experiment [11], the viability increase is -6.06% (inactive). Besides, the RAM network inhibition in experiment [14] is -2.32% (inactive).

In the case of `COc1ccc(NC(=O)CC2Sc3ncnn3C2=O)cc1` (stereo not drawn), the viability in experiment [1] is 109%; in experiment [3], 109% (inactive); in experiment [4], 88.3% (inactive); in experiment [5], 111% (inactive); in experiment [6] (setting [16]) it was 83.5%; in experiment [6] (setting [17]), 111%. The viability in experiment [15] was 95.2% (inactive); in experiment [12] it was 104% (inactive). The Her2 level in experiment [2] is 80.5% (inactive). In addition, in experiment [6] (H69AR cells + 2 uM doxorubicin), the differential viability (reversal) is 27% (inactive). Also, the inhibition in [7] was 0.77% (inactive); in experiment [8], 4% (inactive); in experiment [13], 1.05% (inactive). The growth inhibition in experiment [10] is 22.2% (inactive). For the same compound, the viability increase in [11] was -3.8% (inactive). Further, the RAM network inhibition in experiment [14] was 6.37% (inactive).

These data come from PubChem BioAssay.
